{"source": "PubChem BioAssay (Tox21)", "note": "Results filed as inconclusive are left out. The source made the active and inactive calls. The call rests on the fitted dose curve. Where a SMILES comes first, the peptide text is derived from it. [ ]: non-standard residue; d: D form. pGlu = O=C1CC[C@@H](C(=O)O)N1"}
{"target": "Thyrotropin receptor (Homo sapiens) (UniProt P16473)", "sequence (P16473 whole entry, looked up)": "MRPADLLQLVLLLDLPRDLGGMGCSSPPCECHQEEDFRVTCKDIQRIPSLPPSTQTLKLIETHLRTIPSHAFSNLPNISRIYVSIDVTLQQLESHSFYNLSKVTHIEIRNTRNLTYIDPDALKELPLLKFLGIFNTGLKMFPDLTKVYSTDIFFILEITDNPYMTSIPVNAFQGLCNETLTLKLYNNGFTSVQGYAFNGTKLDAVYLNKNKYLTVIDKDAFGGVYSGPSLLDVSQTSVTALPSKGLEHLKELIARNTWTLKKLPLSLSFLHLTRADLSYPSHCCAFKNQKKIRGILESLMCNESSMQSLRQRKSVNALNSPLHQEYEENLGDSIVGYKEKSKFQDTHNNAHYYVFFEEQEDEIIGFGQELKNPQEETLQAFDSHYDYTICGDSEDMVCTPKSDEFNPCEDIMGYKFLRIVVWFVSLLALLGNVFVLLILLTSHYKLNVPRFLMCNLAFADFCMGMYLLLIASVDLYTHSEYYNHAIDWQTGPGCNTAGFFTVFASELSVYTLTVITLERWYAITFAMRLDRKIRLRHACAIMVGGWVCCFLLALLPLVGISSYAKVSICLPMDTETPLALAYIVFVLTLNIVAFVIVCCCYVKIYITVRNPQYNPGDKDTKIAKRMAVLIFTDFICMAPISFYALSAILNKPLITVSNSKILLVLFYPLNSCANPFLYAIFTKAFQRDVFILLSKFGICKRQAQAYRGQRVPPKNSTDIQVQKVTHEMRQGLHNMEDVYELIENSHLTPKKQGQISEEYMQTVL", "assay": "qHTS assay to identify small molecule agonists of the thyroid stimulating hormone receptor (TSHR) signaling pathway (AID 1224843); further: on the % scale 0 is the no-effect control and ±100 the full control effect; nearly all actives have a fitted effect of over 45% in size", "settings": "TSHR-HEK293 cells, cAMP HTRF, agonist mode, 30 min; series mostly up to 92.4 µM; activation: at the top concentration", "excerpt": "National Center for Advancing Translational Sciences [NCATS]\nNIH Chemical Genomics Center [NCGC]\nU.S. Environmental Protection Agency [EPA]\nNational Institutes of Environmental Health Sciences [NIEHS]\nNational Toxicology Program [NTP]\nU.S. Food and Drug Administration [FDA]\nTSHR is the receptor for thyrotropin (thyroid stimulating hormone or TSH), a member of the glycoprotein hormone family. TSH is released by the anterior pituitary gland and is the main regulator of thyroid gland growth and development. Upon binding circulating thyrotropin, a G-protein signal cascade activates adenylyl cyclase and […] cAMP concentration is increased. cAMP is a key second messenger involved extensively in cellular signal transduction pathways associated with the majority of G-protein coupled receptors (GPCRs). The activation of these GPCRs by neurotransmitters, lipids, nucleotides, peptides and hormones results in the activation or the inhibition of plasma membrane-bound adenylate cyclase through heterotrimeric G-proteins. A cell-based TSHR assay was used to screen the Tox21 10K library for compounds that can modulate TSHR in agonist mode.\nTox21 Assay Protocol Summary:\nTSHR-Hek293 cells were dispensed at 800 cells/4uL/well in 1536-well white plates using a Multidrop dispenser. […] The plates were incubated at room temperature for 30 min. 2.5 ul/well of cAMP-d2 and 2.5ul/well of anti-cAMP-cryptate was added respectively into the assay plates using a Flying Reagent Dispenser. After 1 hr incubation at room temperature, the fluorescence intensity in the plates was measured using an Envision plate reader. Each test compound was measured at 15 concentrations and in triplicates."}
{"compound": "CCOc1ccccc1OCC", "activation": "-0.0032% (inactive)"}
{"compound": "C[C@@H]1C[C@H]2[C@@H]3C[C@H](F)C4=CC(=O)C(Cl)=C[C@]4(C)[C@@]3(F)[C@@H](O)C[C@]2(C)[C@@]1(O)C(=O)CO", "activation": "-17.1% [at 42.5 µM] (inactive)"}
{"compound": "O=C1NC(=O)C2CC=CCC12", "note": "(stereo not given)", "activation": "0.016% (inactive)"}
{"compound": "CCCCCCCCCCCCCCCCCCO", "activation": "7.64% [at 42.5 µM] (inactive)"}
{"compound": "CCCCN1C=CN(C)C1", "activation": "2.47% [at 19 µM] (inactive)"}
{"compound": "CC(C)(C#N)Nc1nc(Cl)nc(NC2CC2)n1", "activation": "13.1% (inactive)"}
{"compound": "C=CCCCCCCCCC(=O)OCC", "activation": "5.62% (inactive)"}
{"compound": "CC(=O)c1cnccn1", "activation": "-4.34% (inactive)"}
{"compound": "FB(F)F", "activation": "5.22% (inactive)"}
{"compound": "CCCCCCCCCCOc1cc2c(=O)c(C(=O)OCC)c[nH]c2cc1OCC", "activation": "-0.126% [at 8.39 µM] (inactive)"}
{"compound": "C=C(C)C(=O)OCC(O)CO", "note": "(stereo not given)", "activation": "-1.81% [at 42.5 µM] (inactive)"}
{"compound": "[Ca+2]", "activation": "2.17% (inactive)"}
{"compound": "COC(=O)Nc1ccc(Cl)c(Cl)c1", "activation": "-3.54% (inactive)"}
{"compound": "Clc1cc(Cl)cc(Cl)c1", "activation": "0.563% (inactive)"}
{"compound": "Cc1ccc(C(=O)c2ccc(CC(=O)O)n2C)cc1", "activation": "-8.84% [at 42.5 µM] (inactive)"}
{"compound": "CCN1C=CN(C)C1C", "note": "(stereo not given)", "activation": "6.66% (inactive)"}
{"compound": "CCCCS(=O)(=O)N[C@@H](Cc1ccc(OCCCCC2CCNCC2)cc1)C(=O)O", "activation": "-0.0949% [at 42.5 µM] (inactive)"}
{"compound": "CC1=NS(=O)(=O)c2cc(Cl)ccc2N1", "activation": "3.64% [at 42.5 µM] (inactive)"}
{"compound": "CCNC(=O)[C@@H]1CCCN1C(=O)[C@H](CCCN=C(N)N)NC(=O)[C@H](CC(C)C)NC(=O)CNC(=O)[C@H](Cc1ccc(O)cc1)NC(=O)[C@H](CO)NC(=O)[C@H](Cc1c[nH]c2ccccc12)NC(=O)[C@H](Cc1cnc[nH]1)NC(=O)[C@@H]1CCC(=O)N1", "note": "([pGlu]HWSYGLRP-NHEt)", "activation": "-4.32% [at 42.5 µM] (inactive)"}
{"compound": "O=C(O)CCSCCC(=O)O", "activation": "-3.15% (inactive)"}
{"compound": "O=C(O)Cc1csc(-c2ccc(Cl)cc2)n1", "activation": "1.63% [at 42.5 µM] (inactive)"}
{"compound": "NC(=O)NC1N=C([O][Al])NC1=O", "note": "(stereo not given)", "activation": "22.5% [at 42.5 µM] (inactive)"}
{"compound": "CCC(C)(CCCC(C)C)OC(C)=O", "note": "(stereo not given)", "activation": "-3.54% (inactive)"}
{"compound": "CC(=O)N[C@H]1[C@H]([C@H](O)[C@H](O)CO)OC(C(=O)O)=C[C@@H]1N=C(N)N", "activation": "-0.554% [at 42.5 µM] (inactive)"}
{"compound": "CCO[Si](OCC)(OCC)c1ccccc1", "activation": "5.37% (inactive)"}
{"compound": "CC(=O)OCC(=O)[C@@]1(O)[C@H](C)C[C@H]2[C@@H]3CCC4=CC(=O)C=C[C@]4(C)[C@@]3(F)[C@@H](O)C[C@@]21C", "activation": "0.676% [at 42.5 µM] (inactive)"}
{"compound": "CN1CCN(c2cc3c(nn2)Oc2ccccc2N3C)CC1", "activation": "-2.7% [at 19 µM] (inactive)"}
{"compound": "N[C@H](C(=O)O)[C@@H](O)c1ccc(O)c(O)c1", "activation": "1.39% [at 42.5 µM] (inactive)"}
{"compound": "O=C(CO)[C@@H](O)[C@H](O)[C@@H](O)CO", "activation": "1.01% [at 42.5 µM] (inactive)"}
{"compound": "COC(=O)C1=C(C)NC(C)=C(C(=O)OC(C)C)C1c1cccc2nonc12", "note": "(stereo not given)", "activation": "-15.3% [at 42.5 µM] (inactive)"}
{"compound": "COc1ccnc(CS(=O)c2nc3cc(OC(F)F)ccc3[nH]2)c1OC", "note": "(stereo not given)", "activation": "-26.7% (inactive)"}
{"compound": "CC1(C)OC[C@@H](COC(=O)CCc2ccc(OC[C@@H](O)CNCCNC(=O)N3CCOCC3)cc2)O1", "activation": "0.233% [at 42.5 µM] (inactive)"}
{"compound": "CCOCC(C)O", "note": "(stereo not given)", "activation": "-8.98% (inactive)"}
{"compound": "CC[N+](C)(CC)CCOC(=O)C1c2ccccc2Oc2ccccc21", "activation": "2.25% [at 42.5 µM] (inactive)"}
{"compound": "CC(C)(C)C(=O)c1ccccc1", "activation": "0.662% (inactive)"}
{"compound": "NS(=O)(=O)Cc1noc2ccccc12", "activation": "4.52% [at 42.5 µM] (inactive)"}
{"compound": "O=C(CO)[C@@H](O)[C@H](O)[C@H](O)CO", "activation": "0.61% (inactive)"}
{"compound": "CCOC(=O)OC(C)OC1=C(C(=O)Nc2ccccn2)N(C)S(=O)(=O)c2ccccc21", "note": "(stereo not given)", "activation": "-0.985% [at 42.5 µM] (inactive)"}
{"compound": "CC(=O)NC(=O)c1ccccc1O", "activation": "8.12% [at 42.5 µM] (inactive)"}
{"compound": "OCCCCCO", "activation": "-6.75% (inactive)"}
